Inconclusive results are not listed. The source made the active and inactive calls. The calls were made as follows: active = hit-call score of the fitted dose curve at least 0.9, where 1 is the maximum; inconclusive = response in the unintended direction; inactive = score below 0.9.
What was measured:
[1] = TOX21_p53_BLA_p2_viability: Viability Assessment in the Tox21 HCT-116 p53 Agonism Beta-lactamase Assay, Phase 2 (AID 2283591);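 also: compound exposure lasted 16 h at 37 °C; actives lower the ATP signal meaning cytotoxicity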
Method in brief: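 HCT-116 p53-bla cells (4000/well) rested 5 h at 37C, then received compounds in DMSO (217-fold dilution) for 16 h at 37C, 5% CO2. After the CCF4 read, CellTiter-Glo was added; ATP luminescence was read after 30 min at room temperature.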

[2] = target: Cellular tumor antigen p53 (Homo sapiens) (UniProt P04637); experiment: TOX21_p53_BLA_p2_ratio: Tox21 HCT-116 p53 Agonism Beta-lactamase Assay, Ratio, Phase 2 (AID 2283592)
Sequence of Cellular tumor antigen p53 (Homo sapiens) (P04637 whole entry, looked up): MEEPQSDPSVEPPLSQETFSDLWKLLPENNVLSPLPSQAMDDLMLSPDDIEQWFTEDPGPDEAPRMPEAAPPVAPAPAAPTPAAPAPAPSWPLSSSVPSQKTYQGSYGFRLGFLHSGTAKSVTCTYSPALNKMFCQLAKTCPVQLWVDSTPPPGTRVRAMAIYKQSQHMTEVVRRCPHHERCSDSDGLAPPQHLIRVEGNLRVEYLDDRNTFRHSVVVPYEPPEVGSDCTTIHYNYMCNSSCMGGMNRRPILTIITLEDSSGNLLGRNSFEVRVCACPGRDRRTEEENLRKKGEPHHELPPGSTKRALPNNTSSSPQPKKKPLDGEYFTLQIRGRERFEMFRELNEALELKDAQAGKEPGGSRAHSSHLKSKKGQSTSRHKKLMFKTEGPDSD
Method in brief: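 Human colon HCT116 cells with an inducible p53 beta-lactamase reporter are exposed to test chemicals for 16 h at 37C. Reporter induction is read as the 460/530 nm emission ratio after CCF4-AM loading, normalized to DMSO.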

[3] = TOX21_p53_BLA_p3_viability: Viability Assessment in the Tox21 HCT-116 p53 Agonism Beta-lactamase Assay, Phase 3 (AID 2283593);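 also: cells exposed to compound for 16 h before reading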
Method in brief: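 HCT-116 cells (4000/well) rested 5 h at 37C, then got DMSO compounds by pin tool (217-fold dilution) for 16 h at 37C, 5% CO2. After the bla read, CellTiter-Glo was added and luminescence read at 30 min, room temperature.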

[4] = target: Cellular tumor antigen p53 (Homo sapiens) (UniProt P04637); experiment: TOX21_p53_BLA_p3_ratio: Tox21 HCT-116 p53 Agonism Beta-lactamase Assay, Ratio, Phase 3 (AID 2283596)
Method in brief: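 HCT116 p53-bla cells (4000/well) given compound in DMSO (217-fold dilution) after 5 h, incubated 16 h at 37C. CCF4-AM substrate 2 h at room temperature; 460/530 nm emission ratio, gain fitted against DMSO.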

[5] = TOX21_p53_BLA_p4_viability: Viability Assessment in the Tox21 HCT-116 p53 Agonism Beta-lactamase Assay, Phase 4 (AID 2283597);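 also: hits lower the luminescence signal meaning cytotoxicity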
Method in brief: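 Luminescent ATP readout (CellTiter-Glo, 30 min, room temperature) in the same wells as the p53 bla ratio. HCT116 cells were treated for 16 h at 37C with DMSO-dissolved compounds.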

[6] = target: Cellular tumor antigen p53 (Homo sapiens) (UniProt P04637); experiment: TOX21_p53_BLA_p5_ratio: Tox21 HCT-116 p53 Agonism Beta-lactamase Assay, Ratio, Phase 5 (AID 2283599)
Method in brief: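 HCT-116 cells carrying a p53-inducible beta-lactamase reporter were seeded at 4000 cells/well and dosed after 5 h with compound in DMSO (217-fold dilution). After 16 h at 37C, CCF4-AM substrate was added for 2 h, and the 460/530 nm emission ratio was scored as gain-of-signal versus DMSO.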

[7] = TOX21_p53_BLA_p5_viability: Viability Assessment in the Tox21 HCT-116 p53 Agonism Beta-lactamase Assay, Phase 5 (AID 2283600)
Method in brief: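 Seeded cells (4000/well) settle 5 h before compound addition. Plates then incubate 16 h at 37C, receive FRET substrate for 2 h, and finally CellTiter-Glo, with luminescence measured after a 30 min room-temperature incubation.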

[8] = target: Cellular tumor antigen p53 (Homo sapiens) (UniProt P04637); experiment: TOX21_p53_BLA_p4_ratio: Tox21 HCT-116 p53 Agonism Beta-lactamase Assay, Ratio, Phase 4 (AID 2283601)
Method in brief: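 HCT116 cells carrying an inducible beta-lactamase reporter were plated at 4000 cells/well, rested 5 h, then exposed to compounds in DMSO (217-fold dilution) for 16 h at 37C. CCF4-AM substrate was loaded 2 h at room temperature; 460/530 nm emission ratio scored gain-of-signal versus DMSO.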

Measured: AC50

CN(C)[C@@H]1C(=O)C(C(=O)NCN2CCCC2)=C(O)[C@@]2(O)C(=O)C3=C(O)c4c(O)cccc4[C@@](C)(O)C3C[C@@H]12 (some centres not stated)
inactive: all assays above

Cc1ncc(C[n+]2csc(CCOP(=O)(O)O)c2C)c(N)n1
inactive: all assays above

CN[C@H]1CC[C@@H](c2ccc(Cl)c(Cl)c2)c2ccccc21
active: [1] 33.6 µM | [3] 42 µM | [5] 34.6 µM | [8] 36.8 µM
inactive: all other assays above

COc1cc(C(=O)OCCCN2CCCN(CCCOC(=O)c3cc(OC)c(OC)c(OC)c3)CC2)cc(OC)c1OC
inactive: all assays above

CNCC[C@H](Oc1cccc2ccccc12)c1cccs1
active: [1] 35.4 µM | [2] 43.5 µM | [5] 35.4 µM | [8] 43.7 µM
inactive: all other assays above

C=C(Nc1ccc(OCC)cc1)Nc1ccc(OCC)cc1
inactive: all assays above

c1ccc(C(O[C@H]2CCCN(CCc3ccc4c(c3)OCO4)C2)c2ccccc2)cc1
inactive: all assays above

COc1cc(N)c(Cl)cc1C(=O)NC1CCN(CCCOc2ccc(F)cc2)CC1OC (configuration not stated)
inactive: all assays above

Cc1cc2c(C(C)C)c(O)c(O)c(C=O)c2c(O)c1-c1c(C)cc2c(C(C)C)c(O)c(O)c(C=O)c2c1O
active: [1] 10 µM | [2] 30.1 µM | [3] 6.89 µM | [4] 29.9 µM | [5] 10 µM | [6] 35 µM | [7] 10.2 µM | [8] 33.2 µM

CC(=O)[C@@]1(O)CC[C@H]2[C@@H]3C=C(Cl)C4=CC(=O)CC[C@]4(C)[C@H]3CC[C@@]21C
active: [2] 37 µM | [5] 23 µM | [6] 37.9 µM | [8] 37.8 µM
inactive: all other assays above

O=P(O)(OCc1ccccc1)OCc1ccccc1
active: [6] 86.9 µM
inactive: all other assays above

O=C(O)c1cc(=O)[nH]c(=O)[nH]1
inactive: all assays above

CC(C)OC(=O)OCOP(=O)(CO[C@H](C)Cn1cnc2c(N)ncnc21)OCOC(=O)OC(C)C
inactive: all assays above

CCOC(CN1CCN(CC(C)C(=O)c2ccccc2)CC1)c1ccccc1 (configuration not stated)
inactive: all assays above

CC(=O)OCCN(CCOC(C)=O)c1ccc(N=Nc2ccc([N+](=O)[O-])cc2C#N)cc1
inactive: all assays above

C=CC(=O)Nc1cc2c(Nc3ccc(F)c(Cl)c3)ncnc2cc1OCCCN1CCOCC1
active: [3] 38.7 µM | [4] 25.4 µM | [8] 7.82 µM
inactive: all other assays above

NC1(c2ccc(-c3nc4ccn5c(=O)[nH]nc5c4cc3-c3ccccc3)cc2)CCC1
active: [5] 8.62 µM
inactive: all other assays above

Cc1ccc(S(=O)(=O)NC(=O)NN2CC3CCCC3C2)cc1 (configuration not stated)
inactive: all assays above

Oc1c(Cl)cc(Cl)c2cccnc12
inactive: [1] | [3] | [7]
active: [2] 7.4 µM | [4] 7.23 µM | [5] 7.77 µM | [6] 7.4 µM | [8] 6.25 µM

CCN(CC)C(=O)/C(C#N)=C/c1cc(O)c(O)c([N+](=O)[O-])c1
active: [2] 33.7 µM
inactive: all other assays above

CCCOc1ccccc1-c1nc2n[nH]nc2c(=O)[nH]1
inactive: all assays above

CCCC(C(=O)OCCN(CC)CC)(c1ccccc1)c1ccccc1
active: [5] 31.2 µM
inactive: all other assays above

O=C1c2cccc(O)c2C(=O)c2c(O)cccc21
inactive: all assays above

CCCCCCCC/C=C\CCCCCCCCOCCO
active: [1] 72.5 µM | [2] 96.6 µM | [3] 29.2 µM | [4] 80.3 µM | [5] 72.6 µM | [6] 56.2 µM | [7] 21.1 µM | [8] 105 µM

Oc1ccc(Cl)c2cccnc12
inactive: all assays above

COc1ccc(S(=O)(=O)Nc2nnc(CC(C)C)s2)cc1
inactive: all assays above

OC[C@]1(O)OC[C@@H](O)[C@H](O)[C@@H]1O
inactive: all assays above

C[C@@H](NCCCc1cccc(C(F)(F)F)c1)c1cccc2ccccc12
inactive: [6] | [7]
active: [1] 21.4 µM | [2] 39 µM | [3] 30 µM | [4] 40.2 µM | [5] 15.2 µM | [8] 25.1 µM

Nc1ccc(S(=O)(=O)Nc2ccc(Cl)nn2)cc1
inactive: all assays above

CCCCCCCCCCCCCCC(=O)O
inactive: all assays above

CN(C)c1nc(N(C)C)nc(N(C)C)n1
inactive: all assays above

CC[C@H]1OC(=O)C[C@@H](O)[C@H](C)[C@@H](O[C@@H]2O[C@H](C)[C@@H](O[C@H]3C[C@@](C)(O)[C@@H](O)[C@H](C)O3)[C@H](N(C)C)[C@H]2O)[C@@H](CC=O)C[C@@H](C)C(=O)/C=C/C(C)=C/[C@@H]1CO[C@@H]1O[C@H](C)[C@@H](O)[C@@H](OC)[C@H]1OC
inactive: all assays above

CCOC(=O)C=CC(=O)O
inactive: all assays above

COc1cc(C=C2CCCC(=Cc3ccc(O)c(OC)c3)C2=O)ccc1O
inactive: [2] | [4] | [8]
active: [1] 15.2 µM | [3] 15.5 µM | [5] 27.8 µM | [6] 11.5 µM | [7] 17 µM

CCNC(=O)N1CCN(CCCC(c2ccc(F)cc2)c2ccc(F)cc2)CC1
inactive: all assays above

O=[N+]([O-])c1c(Cl)cccc1-c1c[nH]cc1Cl
active: [3] 37.2 µM | [4] 23.6 µM | [5] 36.3 µM
inactive: all other assays above

CCOC(=O)COc1ccc2c(=O)cc(-c3ccccc3)oc2c1
inactive: all assays above

N=C(N)c1ccc(OCCCOc2ccc(C(=N)N)cc2)cc1
inactive: all assays above

CC(=O)c1cccc([N+](=O)[O-])c1
inactive: all assays above

CCc1c2c(nc3ccc(OC(=O)N4CCC(N5CCCCC5)CC4)cc13)-c1cc3c(c(=O)n1C2)COC(=O)[C@]3(O)CC
active: [2] 5.56 µM | [4] 5.37 µM | [6] 7.41 µM | [8] 11.3 µM
inactive: all other assays above

N=C(N)c1ccc(OCCCOc2ccc(C(=N)N)cc2Br)c(Br)c1
inactive: all assays above

Cc1ccc(S(=O)(=O)NC(=O)NC2CCCCCCC2)cc1
inactive: all assays above

O[C@@H](CNC[C@H](O)[C@H]1CCc2cc(F)ccc2O1)[C@@H]1CCc2cc(F)ccc2O1
inactive: [2] | [3] | [4]
active: [1] 34.9 µM | [5] 33.5 µM | [6] 37.1 µM | [7] 43.1 µM | [8] 43.4 µM

C[N+]1(CC2COC(c3ccccc3)(C3CCCCC3)O2)CCCCC1 (configuration not stated)
inactive: all assays above

Source: PubChem BioAssay (EPA / NIEHS)
